Data reported in PubChem BioAssay AID463173 (ICCB-Longwood Screening Facility, Harvard Medical School, 2010).
Among all 52,000 compounds or so, about 1,700 (3.3%) were called active. For the sample, actives were picked, then their nearest neighbours and some compounds at random. Unmarked numbers belong to inactive results. Cut-off read from the data, not from the text of the source: active = survival mostly below about 52% (no sharp cut-off); inactive = mostly above about 56%.

System: Wild type
Test: S. aureus survival, RN4220 and DeltatarO strains – OD600, teichoic acid synthesis inhibitors, primary screen (AID 463173)
Details: S. aureus RN4220 wild type/DeltatarO growth, OD600, 18 h, active compounds read low, screened at 18.75 µg/mL (by protocol)

Row | Compound | survival
1 | COC(=O)c1c(-c2cccs2)csc1NC(=O)c1cc(OC)c(OC)c(OC)c1 | 76%
2 | Cc1nnc(SCc2nc(-c3ccc(Cl)cc3)no2)n1-c1ccc(F)cc1 | 100%
3 | CC(C)c1ccc(C(=O)CC2(O)C(=O)N(CCc3ccccc3)c3ccc(Cl)cc32)cc1 (stereo not drawn) | 33%
4 | CC(NC(=O)c1ccc(CSc2nc3ccncc3n2Cc2ccc(F)cc2)cc1)c1ccccc1 (stereo not drawn) | 92%
5 | O=C(NCc1ccc(Cl)cc1)C(=O)NCC(c1ccco1)S(=O)(=O)c1cccs1 (stereo not drawn) | 76%
6 | O=S1(=O)C=C(Sc2nnnn2-c2ccccc2)c2ccccc21 | -1% (active)
7 | CC(=O)Nc1ccc(S(=O)(=O)N2CCC(C)CC2)cc1 | 112%
8 | Cc1ccc(-c2nnc(SCC(=O)c3ccc(Cl)cc3)n2-c2ccccc2)cc1 | 94%
9 | Cc1ccccc1CN1C(=O)c2ccccc2Sc2ccc(C(=O)N3CCCC3)cc21 | 85%
10 | O=C(NC1CCCC1)c1ccc(CSc2nc3cccnc3n2Cc2ccc(F)cc2)cc1 | 45%
11 | CCCN1C(C(=O)c2ccccc2)=C(OC(=O)C(C)(C)C)c2ccccc2S1(=O)=O | 86%
12 | CCOc1ccc(NC(=O)N2CCC(CN3CCC(C)CC3)CC2)cc1 | 127%
13 | CCc1ccccc1N1CC(c2nc3ccccc3n2CCC2CCCCC2)CC1=O (stereo not drawn) | 25% (active)
14 | Cc1nc2ccc(S(=O)(=O)NC(C(=O)NCc3ccc(Cl)cc3)C(C)C)cc2s1 (stereo not drawn) | 133%
15 | Cc1cc(C)n(-c2nc3ccccc3nc2Nc2ccc(Cl)cc2Cl)n1 | 86%
16 | Cc1ccc(NS(=O)(=O)c2ccc3[nH]c4c(c3c2)CCCCCC4)cc1 | 71%
17 | O=C(c1ccco1)n1nc(-c2ccc(Cl)cc2)nc1NCc1ccccc1 | 74%
18 | Cc1ccc(-n2cnc3ccccc3c2=O)cc1C | 89%
19 | Cc1ccc(NC2=C(CC(=O)O)C(c3ccc(F)cc3)N(c3ccc(C)cc3)C2=O)cc1 (stereo not drawn) | 74%
20 | Cc1cc2n(n1)C(c1ccccc1)Nc1ccccc1-2 (stereo not drawn) | 123%
21 | COc1ccc(OC)c(S(=O)(=O)NCCc2csc3nc(-c4ccccc4)nn23)c1 | -3% (active)
22 | Cc1ccc(-c2[nH]c3ccccc3c2SCCNC(=O)c2ccc(S(=O)(=O)N3CCOCC3)cc2)cc1 | 81%
23 | Cc1ccc(NC(=O)Cn2c(=O)n(CCCCC(=O)NCc3ccccc3Cl)c(=O)c3ccccc32)cc1C | 74%
24 | COc1ccc(OC)c(NC(=O)CSC2=Nc3ccccc3C3=NC(CCC(=O)NCCc4ccccc4)C(=O)N23)c1 (stereo not drawn) | 73%

Row | Compound | survival
25 | Cc1ccc(S(=O)(=O)N2CCN(Cc3ccc4c(c3)OCO4)CC2)cc1 | 64%
26 | COc1ccc(-c2cc(C(F)(F)F)nc(NCc3ccc(F)cc3)n2)cc1 | -5% (active)
27 | COc1ccc(CCNc2nccn(-c3ccc(C)c(C)c3)c2=O)cc1OC | 83%
28 | CCOc1ccc(C(=O)Nc2cc(-c3nc4ccccc4s3)ccc2OC)cc1 | 163%
29 | O=C(CSc1nc2c([nH]c3ccccc32)c(=O)n1-c1ccccc1)N1CCCCCC1 | 78%
30 | CN1CCN(C(CNC(=O)c2ccc(F)cc2)c2ccc3c(c2)OCO3)CC1 (stereo not drawn) | 70%
31 | CCOc1ccccc1CNC(=O)c1cc2oc3ccccc3c2n1CC | 2% (active)
32 | Cc1ccc2c(c1)-c1cc(C)nn1C(c1cc(Br)ccc1O)N2 (stereo not drawn) | 131%
33 | COc1ccc(-c2nc3ccccc3s2)cc1NC(=O)COc1cccc(C)c1 | 39%
34 | Cc1ccc2nc(NC(=O)CSc3nccn3Cc3ccccc3)sc2c1 | 10% (active)
35 | O=C(CSc1nc2c([nH]c3ccccc32)c(=O)n1-c1cccc(Cl)c1)NCc1ccccc1 | 78%
36 | O=C(NCCCN1CCN(c2cccc(Cl)c2)CC1)c1cnn(-c2ccc(F)cc2)c1-n1cccc1 | 0% (active)
37 | CCOC(=O)c1c(NC(=O)COc2cccc(C(F)(F)F)c2)sc2c1CCC(C)C2 (stereo not drawn) | 74%
38 | COc1ccc(-c2noc(N3CCC(C(=O)N4CCN(c5ccccc5F)CC4)CC3)n2)cc1 | 108%
39 | CN(Cc1ccccc1)C(=O)C1CCC(CNS(=O)(=O)c2ccc3c(c2)CCCC(=O)N3)CC1 (stereo not drawn) | 131%
40 | COc1ccc(S(=O)(=O)c2c(C)c(NS(=O)(=O)c3ccccc3)cc(C)c2O)cc1 | 90%
41 | COc1nnc(-c2ccc(N3CCCCC3)c(NC(=O)c3ccccc3)c2)c2ccccc12 | -6% (active)
42 | CC1CC(C)CN(C(=O)c2ccc(Cl)cc2)C1 (stereo not drawn) | 117%
43 | COc1cc(NC(=O)C(CCS(C)(=O)=O)N2Cc3ccccc3C2=O)cc(OC)c1OC (stereo not drawn) | 14% (active)
44 | CCOC(=O)c1c(C)c(-c2ccccc2)n(CC(=O)Nc2ccc(OCC)cc2)c1C | 82%
45 | COc1cccc(CNC(=O)Cn2c(SCC(=O)Nc3ccc(F)cc3)nc3ccccc32)c1 | 0% (active)
46 | CCOc1ccccc1CN1CCc2nc(N3CCN(C)CC3)ncc2C1 | -4% (active)
47 | Cc1ccc(S(=O)(=O)c2nc(-c3ccco3)oc2SCC(C)C)cc1 | 39%
48 | Cc1ccc(Cl)cc1N1CCN(C(=O)C2CCN(S(=O)(=O)c3ccc4c(c3)oc(=O)n4C)CC2)CC1 | 66%

Row | Compound | survival
49 | CC(C)c1cc2cc(/C=C/C(=O)O)c(O)cc2o1 | 39%
50 | CCOCCCn1c(SCC(=O)Nc2ccccc2OC)nc2c(oc3ccccc32)c1=O | 81%
51 | COc1cc(OC)c(NC(=O)Cn2cnc3c(nc4n3CCCCC4)c2=O)cc1Cl | 59%
52 | COc1ccc(CNC(=O)C2CCCCN2S(=O)(=O)c2ccc(F)cc2)cc1 (stereo not drawn) | 87%
53 | CCOC(=O)c1oc2c(c1C)-c1nn(Cc3cccc(Cl)c3)cc1CC2 | 66%
54 | Cc1ccc2oc(-c3cc(N=C/C=C/c4ccc5c(c4)OCO5)ccc3O)nc2c1 | 113%
55 | CC(=O)C1=C(c2ccc(C)cc2)N(C(C)=O)n2c(nnc2-c2ccccc2)S1 | 134%
56 | COc1ccc(NC(=O)CS(=O)CC(=O)Nc2cc(OC)ccc2OC)cc1 (stereo not drawn) | 107%
57 | CCOC(=O)CCc1c(C)nc2cc(-c3cc(OC)cc(OC)c3)[nH]n2c1=O | 74%
58 | Oc1cc2ccsc2c2ccccc12 | 18% (active)
59 | Cc1cc2ccccc2n1-c1ccc(C(=O)N2CCC(C(=O)NCc3ccccc3Cl)CC2)s1 | 60%
60 | O=C(CC1(O)C(=O)N(CCc2ccccc2)c2ccc(Br)cc21)c1ccccc1 (stereo not drawn) | 15%
61 | Cc1cc(C)cc(OCc2ccc(C(=O)Nc3ccccc3F)o2)c1 | 72%
62 | CC(C)N(Cc1nc(-c2ccc(Cl)cc2)no1)C(=O)c1ccco1 | 76%
63 | COc1ccc(-c2c3c(=O)n(C)c(=O)n(C)c3c3n2-c2ccccc2NC3c2ccccc2OC)cc1 (stereo not drawn) | 64%
64 | COc1cccc(-c2noc(COc3cccc(C)c3C)n2)c1 | 85%
65 | CCOC(=O)C1CCCN(S(=O)(=O)c2ccc3[nH]c(=O)oc3c2)C1 (stereo not drawn) | 88%
66 | COc1ccc(OC)c(Nc2nc3ccccc3n3c(C)nnc23)c1 | 83%
67 | COc1cccc(/C=N/n2c(N)nc3ccccc32)c1OC | 103%
68 | COC(=O)c1cc2oc3ccccc3c2n1CC(=O)Nc1ccc(C)cc1C | 86%
69 | CC(=O)N1CCCc2cc(S(=O)(=O)N(Cc3ccccc3)C(C)C)ccc21 | 73%
70 | CC(=O)N1CCC2(CC1)OC(=O)C(C)=C2C(=O)Nc1cccc(Cl)c1C | 82%
71 | CCc1ccc(N(CC(=O)NCC2CCCO2)S(C)(=O)=O)cc1 (stereo not drawn) | 112%
72 | O=C(NCc1cccc(Cl)c1)c1cc2ccc3cccnc3c2[nH]1 | 82%

Row | Compound | survival
73 | NC(=O)CC(c1ccccc1)c1ccc2c(c1)OCO2 (stereo not drawn) | 117%
74 | O=C(COCc1cc(-c2cccs2)on1)Nc1ccc(OC(F)(F)F)cc1 | 124%
75 | CN(C)c1ccc(C(CNS(=O)(=O)c2ccc(Cl)cc2)N2CCOCC2)cc1 (stereo not drawn) | 10% (active)
76 | CCOCCCn1c(SCC(=O)NCc2ccccc2)nc2c(sc3ccccc32)c1=O | -6% (active)
77 | N#Cc1nc(COc2ccccc2Cl)oc1NCCc1ccccc1 | 25%
78 | CCOc1cccc2sc(NC(=O)c3ccc(S(=O)(=O)N4CCCCC4C)cc3)nc12 (stereo not drawn) | 10% (active)
79 | COc1ccc(NC(=O)c2cc3c([nH]c2=O)CC(c2ccccc2)CC3=O)cc1 (stereo not drawn) | 63%
80 | CCOC(=O)C(CC)n1nc(C)n2c(cc3occc32)c1=O (stereo not drawn) | 120%
81 | CCOC(=O)c1c(C)[nH]c(C)c1S(=O)(=O)N1CCC(C(=O)NCc2ccc(C)cc2)CC1 | 71%
82 | Cc1ccc2nc(CSc3nnc(NC(=O)COc4ccccc4F)s3)cc(=O)n2c1 | 81%
83 | Cc1ccc2[nH]c3c(=O)n(CC(=O)NC(C)C)ncc3c2c1 | 1% (active)
84 | CCc1ccc(CN(Cc2ccco2)c2cnc(S(C)(=O)=O)nc2C(=O)Nc2c(C)cccc2C)cc1 | 70%
85 | COc1ccc(-c2nc3sc(CCNC(=O)C(=O)Nc4ccc(C)c(C)c4)c(C)n3n2)cc1 | 117%
86 | Cc1ccc(-c2cc3nc(-c4ccccc4)cc(C(F)(F)F)n3n2)cc1 | 80%
87 | CCCNC(=O)CCSc1nc(-c2ccc3c(c2)OCO3)cc(C(F)(F)F)n1 | 84%
88 | COc1ccc(N2CCN(c3ccc(-c4nc(-c5ccccc5C)no4)cc3[N+](=O)[O-])CC2)cc1 | 88%
89 | CCc1ccc(NC(=O)c2ccc(F)c(S(=O)(=O)NC3CCCCCC3)c2)cc1 | -4% (active)
90 | COc1cc(OC)c(NS(=O)(=O)c2c(C(=O)N3CCC(C)CC3)c(C)n(C)c2C)cc1Cl | -1% (active)
91 | Fc1ccc(-n2ncc3c(Nc4ccc(Oc5ccc(Cl)cc5)cc4)ncnc32)cc1 | 85%
92 | COc1ccc(NC(=O)NC(C)c2c(-n3cccc3)sc(C)c2C)cc1OC (stereo not drawn) | 76%
93 | CCNC(=O)c1ccc(CSc2nc3cccnc3n2Cc2ccc(OC)cc2)cc1 | -3% (active)
